Assay outcomes from PubChem BioAssay.
FBPA Giardia inh: blocks Giardia fructose-bisphosphate aldolase activity; A8B2U2; purified Giardia FBPA; Potency, µM (doses to about 59.6 µM), inactives show top-dose activity, negative = inhibition, actives largely listed as inhibitors; 290,000 compounds, 0.71% hits; AID 2451; note: potency is the fitted concentration of half-maximal effect; % is set by controls: 0 for no effect and ±100 for the full control effect; nearly all actives have a fitted effect of over 55% in size
Target sequence (A8B2U2 whole entry, looked up): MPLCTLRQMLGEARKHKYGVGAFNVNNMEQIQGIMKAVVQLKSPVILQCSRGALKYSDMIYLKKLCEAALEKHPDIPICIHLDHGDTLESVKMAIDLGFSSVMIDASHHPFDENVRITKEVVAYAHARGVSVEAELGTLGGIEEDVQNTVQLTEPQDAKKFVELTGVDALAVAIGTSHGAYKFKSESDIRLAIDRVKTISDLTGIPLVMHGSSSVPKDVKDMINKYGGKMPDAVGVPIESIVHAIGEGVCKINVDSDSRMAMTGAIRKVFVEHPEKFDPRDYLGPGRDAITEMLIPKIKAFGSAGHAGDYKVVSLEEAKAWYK
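Giardia FBPA (40 nM reagent) was preincubated 10 min at RT with compound (up to 57.5 uM final), then substrate plus GAPDH/TPI/NAD/arsenate coupling system with diaphorase/resazurin was added; resorufin fluorescence (525/598 nm) was read after 20 min.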
Shiga toxin inh: inhibitors of Shiga toxin in Vero cells; Vero cells, Shiga toxin protein synthesis inhibition reporter; inhibition, % at 38.7 µM; 290,000 compounds, 9.2% hits; AID 2315; in the data active = inhibition mostly above about 28%, no sharp cut-off; inactive = mostly below about 43%; note: 0% is about no effect
NS1 inh: influenza NS1 inhibition. Potency, µM (top dose mostly 46.1 µM), for the others: at the top dose activity, positive = more growth. 270,000 compounds, 0.4% hits; calls by dose curve; note: potency is the fitted concentration of half-maximal effect; actives are rising curves; nearly all actives have a fitted effect of over 50% in size
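A cell-based growth assay was used: compounds that relieve NS1-induced slow growth of budding yeast raise OD600. Assay medium was yeast nitrogen base with ammonium sulphate and -URA supplement, pH 6.0, with 2% galactose.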
Cycloheximide cs: affects cycloheximide protein synthesis inhibition readout, counter-screen; cell reporter, cycloheximide protein synthesis inhibition counterscreen; max response, %; 300,000 compounds, 12% hits; in the data active = max response mostly above about 13%, no sharp cut-off; inactive = mostly below about 14%; note: read at 38.3 µM for the half of the compounds with a filed dose; 0% is about no effect
Pf growth 96h: P. falciparum growth inhibition at 96 hours | P. falciparum luciferase reporter growth, 96 h | Potency, µM (series often up to 28.7 µM), without a hit: top-dose activity change, negative = inhibition, most hits filed as inhibitors | 320,000 compounds, 6.9% hits; note: potency is the fitted concentration of half-maximal effect; % is set by controls: 0 for no effect and ±100 for the full control effect
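Erythrocytes infected with luciferase-expressing P. falciparum were dispensed at 2% hematocrit and 0.05% parasitemia (final), then incubated with compounds 96 hours at 37 C in 5% CO2. Luminescence after detection reagent addition reported growth.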
Pf growth 48h: P. falciparum growth inhibition at 48 hours (one generation). Potency, µM (doses to about 28.7 µM), for the others: at the top dose activity change, negative = inhibition, most hits filed as inhibitors. AID 504832. P. falciparum luciferase growth in erythrocytes, 48 h. 310,000 compounds, 5.9% hits; note: potency is the fitted concentration of half-maximal effect; % is set by controls: 0 for no effect and ±100 for the full control effect
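Read-out is firefly luciferase luminescence from an integrated reporter in P. falciparum, so falling signal marks reduced parasite growth. Infected erythrocytes were at 2% hematocrit and 0.1% parasitemia (final) in Albumax-supplemented RPMI 1640.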
* hit, by the source's call; i = inactive; ? = inconclusive; nt = no result given; [ ] = remark or other dose. The list is not random: actives were taken first. Their share in the collection is about 21%. Unless noted, calls come from the whole dose curve; as a rule, active = well fitted curve in the direction sought with a large enough effect; inconclusive = small, poorly fitted or top-dose-only effect, or another doubt; inactive = no such curve, though single readings can be large; an effect the other way counts as inactive or inconclusive.

SMILES	FBPA Giardia inh	Shiga toxin inh	NS1 inh	Cycloheximide cs	Pf growth 96h	Pf growth 48h
CCOc1ncccc1C(=O)OCC(=O)Nc1cccc(C(C)=O)c1	-3.4%	-11.0	-5.8%	4.1	nt	27.7%
COC(=O)c1cc(-c2ccc(S(=O)(=O)N3CCCC3)cc2)c(C(F)(F)F)s1	11.8%	-7.8	5.6%	-0.5	?	?
CC(=O)OC[C@@H]1O[C@@H](O/N=C2/C[C@@H](O)[C@@H](O)[C@@H]3[C@@H]4C(=O)N(Cc5ccc6c(c5)OCO6)C(=O)[C@H]4CC[C@H]23)[C@H](OC(C)=O)[C@H](OC(C)=O)[C@@H]1OC(C)=O	0.1%[12.9 µM]	nt	nt	nt	nt	nt
Cc1nc2ccccc2c(=O)n1/N=C/c1ccccc1	1.5%	33.4	-12.2%	4.1	113.9%	63.1%
O=C(Nc1ccc2c(c1)OCO2)c1ccc([N+](=O)[O-])cc1[N+](=O)[O-]	1.6%	43.6*	-7.5%	25.8	25.2%	-7.6%
Fc1cccc(/C=N/N=C/c2cccc(F)c2)c1	-3.9%	111.6*	-3.8%	31.4*	9.1%	?
COc1ccccc1CNc1ncnc2c1cnn2-c1ccccc1	-21.0%	43.0*	-42.7%	30.7*	-10.2%	6.7%
Cc1ccc(SCC(=O)Nc2cccc(C)c2)cc1	-0.7%	24.0	-8.6%	18.8*	?	17.2%
Cc1ccc(/C=N/N=C/c2ccc(C)cc2)cc1	4.1%	74.3*	1.8%	36.5*	?	?
Cc1cc(C)nc(Sc2ccc([N+](=O)[O-])cc2[N+](=O)[O-])n1	0.9%	-6.0	10.1%	-4.5	-14.1%	5.86µM*
CCN1C(=O)[C@H]2[C@@H](c3ccc(-c4cccc(Cl)c4)c(OC)c3)N[C@@](C)(C(=O)OC)[C@H]2C1=O	nt	nt	nt	nt	1.17µM*	2.08µM*
CCO[C@@H]1OC(C(=O)O)=C[C@H](c2ccc(Br)cc2)[C@H]1CCCO	2.5%	2.7	3.4%	-2.0	34.2%	17.9%
O=C(CSc1nnc2c(n1)[nH]c1ccccc12)N1CCCCC1	nt	18.8	-1.5%	2.3	?	?
CCOC(=O)C(C)Sc1nnc(NC(=O)c2ccc(C)c([N+](=O)[O-])c2)s1 (configuration not stated)	?	-13.8	-23.9%	-4.5	14.7µM*	-2.6%
C/C(CC(=O)Nc1ccc2c(c1)OCCO2)=N\NC(=O)COc1ccccc1	-2.6%	14.5	-0.6%	10.1	?	41.7%
CCS(=O)(=O)Nc1cccc(C2=NN(S(=O)(=O)c3ccc(F)cc3)C(c3cccs3)C2)c1 (configuration not stated)	2.6%	40.3	?	-2.5	8.28µM*	?
Cc1ccc(-c2nc3ccccc3[nH]2)cc1NC(=O)c1ccco1	-4.8%	52.7	-137.8%	22.4*	?	17.3%
O=C(COc1ccc(F)cc1)N1CCC(Cc2ccccc2)CC1	19.2%	52.3	-2.3%	14.4*	-10.5%	?
O=C(Nc1cccnc1Cl)c1cc(-c2ccc(Cl)cc2)on1	5.8%	-3.4	-2.0%	-2.4	-10.5%	24.3%
COc1cccc(-c2ccc3ncnc(NCCN4CCOCC4)c3c2)c1	-1.3%	nt	nt	nt	nt	nt
CCCCCCC(=O)N(O)C1CC(=O)N(c2ccc(Br)cc2)C1=O (configuration not stated)	-2.5%	-11.8	-66.4%	-3.5	2.5%	13.1µM*
C/C(CCc1ccccc1)=N\NC(=O)C(=O)Nc1cccc(Cl)c1	4.3%	-2.2	nt	-1.1	?	-1.6%
O=C(Nc1ccc2c(c1)OCO2)C1CCCCN1S(=O)(=O)c1ccc(F)cc1 (configuration not stated)	0.8%	27.6	14.5%	20.1	9.28µM*	-0.7%
COc1cccc(Oc2ccc(S(=O)(=O)N3CCCC3)cc2[N+](=O)[O-])c1	6.3%	33.7	4.0%	-3.8	?	10.4µM*
COc1ccc(N2C(=O)C3CCCN3C2=S)cc1 (configuration not stated)	-1.4%	-5.3	-6.7%	-1.0	?	-4.9%
SMILES	FBPA Giardia inh	Shiga toxin inh	NS1 inh	Cycloheximide cs	Pf growth 96h	Pf growth 48h
Cc1[nH]c2ccccc2c1SCc1n[nH]c(=S)n1C	-10.7%	5.7	?	-0.3	0.1%	9.4%
C/C(CS(=O)(=O)c1ccccc1)=N\O	-0.2%	-11.3	6.1%	-5.4	14.6%	-2.8%
Cc1ccc(NC(=O)CCCOc2ccccc2)cc1S(=O)(=O)N1CCOCC1	nt	nt	nt	nt	?	10.4µM*
CC1Oc2ccccc2N(CC(=O)NC2CCCC2)C1=O (configuration not stated)	5.8%	-6.0	8.6%	-2.3	19.0%	13.8%
O=C(CNC(=O)c1ccccc1Cl)Nc1ccc(F)cc1	-1.4%	11.3	-4.4%	19.5*	?	27.8%
CN=C(NC1CCCCC1)c1ccc(Cl)cc1	-2.3%	-2.6	6.2%	-2.6	18.3%	10.6%
COc1cc(NC(=O)CN2CCN(CC(=O)Nc3ccccc3OC)CC2)cc(OC)c1	-9.8%	-6.9	4.5%	1.8	9.0%	-19.5%
COc1c(Cl)cc(Br)c(OC)c1C(=O)NC(=O)Nc1nc(C)cc(C)n1	-18.2%	-2.5	3.1%	-2.4	2.3%	49.9%
CCC(C)C(=O)Nc1nc2ccc(OC)cc2s1 (configuration not stated)	-2.7%	70.7*	6.2%	41.8*	72.2%	64.5%
Cc1cc(C)cc(OCc2nnc(N)s2)c1	0.3%	22.4	-6.1%	0.9	19.6%	8.7%
CCCS/C(N)=N/N=C/c1ccccc1O	6.5%	49.6*	-56.5%	38.4*	nt	164.5%
Cc1cc(=O)[nH]c(SCc2cn3ccccc3n2)n1	?	9.7	nt	5.8	68.5%	41.5%
CN(C)Cc1ccccc1-c1cc(N(C)Cc2ccco2)ncn1	5.9%	nt	nt	nt	nt	nt
C/C(=N\NC(=O)c1c(Cl)cnn1C)c1cccnc1	-1.7%	55.8*	-1.2%	39.4*	7.4%	47.8%
CC(C)n1cc(CN2CCN(CCc3ccccc3)C(CCO)C2)cn1 (configuration not stated)	5.2%	30.4	-1.5%	-0.7	14.7µM*	16.4%
CCCCOC(=O)c1ccc(NC(=O)c2cc(Cl)c(Cl)cc2C(=O)O)cc1	9.6%	65.6*	4.3%	32.0*	52.5%[5.75 µM]	1.2%
O=C(Cn1nnc(-c2ccccc2F)n1)N1CCCCC1	4.6%	49.6*	-7.6%	35.4*	7.0%	148.5%
COc1ccc(N(CC(=O)NC2CCCC2)C(=O)c2ccc(C)s2)c(OC)c1	10.5%	-2.9	5.2%	2.0	-3.1%	?
CCc1nc(C)cc2c1sc1ccccc12	-12.0%	38.0	-3.6%	19.2*	31.7%	22.9%
Cc1nc2ccccc2c(=O)n1/N=C/c1ccc(O)c(O)c1O	7.08µM*	-6.6	3.0%	-3.0	22.9%	-0.1%
